Test results as given in PubChem BioAssay (EPA / NIEHS).
Inconclusive results are not listed. Active and inactive are the calls of the source. The calls were made as follows: active = hit-call score of the fitted dose curve at least 0.9, where 1 is the maximum; inconclusive = response in the unintended direction; inactive = score below 0.9.

Tests used:
[1] = target: Cellular tumor antigen p53 (Homo sapiens) (UniProt P04637); assay: TOX21_p53_BLA_p2_ratio: Tox21 HCT-116 p53 Agonism Beta-lactamase Assay, Ratio, Phase 2 (AID 2283592)
Sequence of Cellular tumor antigen p53 (Homo sapiens) (P04637 whole entry, looked up): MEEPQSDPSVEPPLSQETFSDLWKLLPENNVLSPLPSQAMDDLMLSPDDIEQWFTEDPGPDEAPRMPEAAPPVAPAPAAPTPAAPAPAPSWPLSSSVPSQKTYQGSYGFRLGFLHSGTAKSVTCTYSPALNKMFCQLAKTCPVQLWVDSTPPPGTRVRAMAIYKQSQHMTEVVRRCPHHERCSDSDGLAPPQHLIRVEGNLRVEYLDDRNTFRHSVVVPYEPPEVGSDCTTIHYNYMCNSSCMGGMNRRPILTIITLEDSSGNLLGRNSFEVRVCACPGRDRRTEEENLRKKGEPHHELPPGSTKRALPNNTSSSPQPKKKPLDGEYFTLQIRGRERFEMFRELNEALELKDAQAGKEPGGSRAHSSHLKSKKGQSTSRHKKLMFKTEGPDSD
Method in brief: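 Ratio endpoint: beta-lactamase cleavage of CCF4-AM, blue (460 nm) over green (530 nm). HCT116 reporter line; 16 h treatment, 37C; substrate 2 h RT.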

[2] = TOX21_p53_BLA_p3_viability: Viability Assessment in the Tox21 HCT-116 p53 Agonism Beta-lactamase Assay, Phase 3 (AID 2283593);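 also: cells exposed to compound for 16 h before reading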
Method in brief: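 HCT-116 cells (4000/well) rested 5 h at 37C, then got DMSO compounds by pin tool (217-fold dilution) for 16 h at 37C, 5% CO2. After the bla read, CellTiter-Glo was added and luminescence read at 30 min, room temperature.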

[3] = target: Cellular tumor antigen p53 (Homo sapiens) (UniProt P04637); assay: TOX21_p53_BLA_p3_ratio: Tox21 HCT-116 p53 Agonism Beta-lactamase Assay, Ratio, Phase 3 (AID 2283596)
Method in brief: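 Cells were seeded at 4000/well, rested 5 h at 37C, then dosed with DMSO compound solutions (217-fold dilution) for 16 h. CCF4-AM substrate was loaded for 2 h at room temperature, and the 460/530 nm emission ratio was fitted for gain of signal versus DMSO.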

[4] = TOX21_p53_BLA_p4_viability: Viability Assessment in the Tox21 HCT-116 p53 Agonism Beta-lactamase Assay, Phase 4 (AID 2283597);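 also: hits lower the luminescence signal meaning cytotoxicity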
Method in brief: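 Cytotoxicity was inferred from loss of CellTiter-Glo luminescence. HCT116 cells had been dosed with compounds after 5 h plating, incubated 16 h at 37C and 5% CO2, and exposed to the CCF4-AM substrate for 2 h.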

[5] = target: Cellular tumor antigen p53 (Homo sapiens) (UniProt P04637); assay: TOX21_p53_BLA_p5_ratio: Tox21 HCT-116 p53 Agonism Beta-lactamase Assay, Ratio, Phase 5 (AID 2283599)
Method in brief: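 HCT-116 cells carrying a p53-inducible beta-lactamase reporter were seeded at 4000 cells/well and dosed after 5 h with compound in DMSO (217-fold dilution). After 16 h at 37C, CCF4-AM substrate was added for 2 h, and the 460/530 nm emission ratio was scored as gain-of-signal versus DMSO.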

[6] = TOX21_p53_BLA_p5_viability: Viability Assessment in the Tox21 HCT-116 p53 Agonism Beta-lactamase Assay, Phase 5 (AID 2283600)
Method in brief: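 Luciferase-coupled ATP quantitation of cells treated for 16 h (37C, 5% CO2) with test chemicals delivered in DMSO via a 217-fold dilution; 4000 cells/well; reagent incubated 30 min at room temperature before luminescence reading.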

[7] = target: Cellular tumor antigen p53 (Homo sapiens) (UniProt P04637); assay: TOX21_p53_BLA_p4_ratio: Tox21 HCT-116 p53 Agonism Beta-lactamase Assay, Ratio, Phase 4 (AID 2283601)
Method in brief: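 HCT116 cells carrying an inducible beta-lactamase reporter were plated at 4000 cells/well, rested 5 h, then exposed to compounds in DMSO (217-fold dilution) for 16 h at 37C. CCF4-AM substrate was loaded 2 h at room temperature; 460/530 nm emission ratio scored gain-of-signal versus DMSO.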

Row | Structure (SMILES) | outcome [1] | outcome [2] | outcome [3] | outcome [4] | outcome [5] | outcome [6] | outcome [7] | AC50 [1] | AC50 [3] | AC50 [5] | AC50 [7] | AC50 [4]
1 | Nc1ncnc2c1ncn2[C@@H]1O[C@H](COP(=O)(O)OP(=O)(O)OP(=O)(O)O)[C@@H](O)[C@H]1O | inactive | inactive | inactive | inactive | inactive | inactive | inactive |  |  |  |  | 
2 | Cc1c(N)nc(C(CC(N)=O)NCC(N)C(N)=O)nc1C(=O)NC(C(=O)NC(C)C(O)C(C)C(=O)NC(C(=O)NCCc1nc(-c2nc(C(=O)NCCCN[C@@H](C)c3ccccc3)cs2)cs1)C(C)O)C(O[C@@H]1O[C@@H](CO)[C@@H](O)[C@H](O)[C@@H]1O[C@H]1O[C@H](CO)[C@@H](O)[C@H](OC(N)=O)[C@@H]1O)c1cnc[nH]1 (stereo partly drawn) |  | inactive |  | inactive |  | inactive |  | 0.286 µM (active) | 0.301 µM (active) | 0.43 µM (active) | 0.193 µM (active) | 
3 | O=C1N=C(O)CN1N=Cc1ccc(-c2ccc([N+](=O)[O-])cc2)o1 | inactive | inactive | inactive | inactive | inactive | inactive | inactive |  |  |  |  | 
4 | CCCC(=O)N1CCCN(c2nc(N)c3cc(OC)c(OC)cc3n2)CC1 | inactive | inactive | inactive | inactive | inactive | inactive | inactive |  |  |  |  | 
5 | CC1(C)O[C@H]2CC(=O)OC[C@]23[C@H]2CC[C@@]4(C)[C@H](c5ccoc5)OC(=O)[C@H]5O[C@]54[C@]2(C)C(=O)C[C@@H]13 | inactive | inactive | inactive | inactive | inactive | inactive | inactive |  |  |  |  | 
6 | CC12CCC(CC1=O)C2(C)C (stereo not drawn) | inactive | inactive | inactive | inactive | inactive | inactive | inactive |  |  |  |  | 
7 | O=C(O)Cc1ccccc1Oc1ccc(Cl)cc1Cl | inactive | inactive | inactive | inactive | inactive | inactive | inactive |  |  |  |  | 
8 | COCC(O)CO (stereo not drawn) | inactive | inactive | inactive | inactive | inactive | inactive | inactive |  |  |  |  | 
9 | NC(N)=NN=Cc1c(Cl)cccc1Cl | inactive | inactive | inactive | inactive | inactive | inactive | inactive |  |  |  |  | 
10 | CCCN1CCCC[C@H]1C(=O)Nc1c(C)cccc1C | inactive | inactive | inactive | inactive | inactive | inactive | inactive |  |  |  |  | 
11 | Cc1ccc(O)c2ncccc12 | inactive | inactive | inactive | inactive | inactive | inactive | inactive |  |  |  |  | 
12 | CO/N=C(\C(=O)N[C@@H]1C(=O)N2C(C(=O)O)=C(COC(C)=O)CS[C@H]12)c1csc(N)n1 (stereo in doubt) | inactive | inactive | inactive | inactive | inactive | inactive | inactive |  |  |  |  | 
13 | C=C1/C(=C\C=C2/CCC[C@]3(C)[C@@H]([C@H](C)OCCC(C)(C)O)CC[C@@H]23)C[C@@H](O)C[C@@H]1O |  | inactive |  | inactive |  | inactive |  | 12.7 µM (active) | 14.3 µM (active) | 13.5 µM (active) | 9.97 µM (active) | 
14 | Cc1cccn2c(=O)c(-c3nnn[nH]3)cnc12 | inactive | inactive | inactive | inactive | inactive | inactive | inactive |  |  |  |  | 
15 | O=C(O)Cc1ccc(-c2ccccc2)cc1 | inactive | inactive | inactive | inactive | inactive | inactive | inactive |  |  |  |  | 
16 | C#CCOc1ccc2c(C)cc(=O)oc2c1 | inactive | inactive | inactive | inactive | inactive | inactive | inactive |  |  |  |  | 
17 | c1ccc(-n2cnnn2)cc1 | inactive | inactive | inactive | inactive | inactive | inactive | inactive |  |  |  |  | 
18 | Cc1cc2c(cc1S(N)(=O)=O)S(=O)(=O)CCC2 | inactive | inactive | inactive | inactive | inactive | inactive | inactive |  |  |  |  | 
19 | CCOc1ccccc1C(N)=O | inactive | inactive | inactive | inactive | inactive | inactive | inactive |  |  |  |  | 
20 | O=C(O)c1cc(O)c2c(c1)C(=O)c1cccc(O)c1C2=O | inactive | inactive | inactive | inactive | inactive | inactive | inactive |  |  |  |  | 
21 | C[C@H](O)[C@H](O)[C@H]1CNc2nc(N)[nH]c(=O)c2N1 | inactive | inactive | inactive | inactive | inactive | inactive | inactive |  |  |  |  | 
22 | CCn1cc(C(=O)O)c(=O)c2cc(F)c(N3CCN(C)CC3)cc21 | inactive | inactive | inactive | inactive | inactive | inactive | inactive |  |  |  |  | 
23 | CCCCOC(=O)c1ccc(N)cc1 | inactive | inactive | inactive | inactive | inactive | inactive | inactive |  |  |  |  | 
24 | CCN(CC)CCNc1ccc(CO)c2sc3ccccc3c(=O)c12 |  | inactive |  |  |  | inactive |  | 16.2 µM (active) | 23.2 µM (active) | 20.5 µM (active) | 14.3 µM (active) | 33.2 µM (active)
